Source: PubChem BioAssay (NCATS)
Inconclusive results are not listed. Active and inactive are the calls of the source. Unless noted, calls come from the whole dose curve; as a rule, active = well fitted curve in the direction sought with a large enough effect; inconclusive = small, poorly fitted or top-dose-only effect, or another doubt; inactive = no such curve, though single readings can be large; an effect the other way counts as inactive or inconclusive.

How the values were obtained:
[1] = target: Cytochrome P450 1A2 (Homo sapiens) (UniProt P05177); assay: p450-cyp1a2 (AID 410; calls by dose curve;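 note: -100% = full effect of reference inhibitor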)
Outline: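 20nM CYP1A2 with 100uM Luciferin-ME (at Km) in 100mM KPO4; compound preincubated 10 min, NADPH regeneration added, 60 min at room temperature. Luciferin quantified by luminescence after detection reagent; normalized to 57 uM furafylline.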

[2] = NFAT Signaling Pathway (AID 444; active = well fitted curve in either direction with a large enough effect, not every such curve was filed as active;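 note: carbachol stimulus at about its EC50 of 1 µM final; % is set by controls: 0 for no effect and ±100 for the full control effect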); settings: Jurkat NFAT-bla M1, carbachol, beta-lactamase ratio, 5 h; at 17.2 µM (top of the series)
Outline: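 Jurkat cells with NFAT-driven β-lactamase reporter and co-expressed M1 receptor, stimulated with carbachol (final 1 uM, ~EC50), compound titration, 5 h at 37 °C. CCF4 loaded 1 h at RT; 460/530 nm ratio gave %activity and AC50.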

[3] = Stat Signaling Pathway (AID 446; active = well fitted curve in either direction with a large enough effect, not every such curve was filed as active;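 note: ME-180 cervical cancer cells given 40 pM IL-6 alongside compound; SIE-controlled beta-lactamase reporter measured as 460/530 nm FRET emission ratio; % is set by controls: 0 for no effect and ±100 for the full control effect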)
Outline: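 IL-6/STAT signaling read in ME-180 cells via an SIE beta-lactamase reporter. Stimulus was 40 pM IL-6 (its AC50) for 5 hrs, so both activation and inhibition register.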

[4] = target: Glucocorticoid receptor (Homo sapiens) (UniProt P04150); assay: GR-GFP Redistribution (AID 450;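 active = compounds whose dose series gives a full or clear partial fitted curve of increased nuclear translocation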; note: potency is the fitted concentration of half-maximal effect); settings: U2OS GR-GFP nuclear translocation, laser cytometry, 2 h
[5] = target: Glucocorticoid receptor (Homo sapiens) (UniProt P04150); assay: GR-EFC Redistribution (AID 451; calls by dose curve; note: potency is the fitted concentration of half-maximal effect); settings: CHO-K1 GR-EFC translocation, beta-gal luminescence, 2 h
Outline: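 CHO-K1 cells expressing nuclear EA and GR-ED fragments of b-gal; compounds titrated up to 46 uM final, 2 h at 37 C. GR nuclear translocation read as complemented b-gal luminescence after 1 h RT detection.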

[6] = target: Mitogen-activated protein kinase 10 (Mus musculus) (UniProt Q61831); assay: JNK3 AlphaScreen Assay (AID 530; active = well fitted curve in either direction with a large enough effect, not every such curve was filed as active;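 note: kinase came from lysate of stimulated human HepG2 cells; signal reports phosphorylation of biotinylated GST-cJun 1-79 at Ser73 with 10 µM ATP; % is set by controls: 0 for no effect and ±100 for the full control effect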)
Outline: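 Pre-activated (IL-1β/TNFα) JNK3 in HepG2 lysates phosphorylates biotin-GST-cJun(1-79), 10 uM ATP; anti-phospho-cJun(Ser73) AlphaScreen read at room temperature, pH 7.6 Tris buffer. Compounds pre-incubated 15 min as titrations.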

[7] = target: 3',5'-cyclic-AMP phosphodiesterase 4B (Homo sapiens) (UniProt Q07343); assay: qHTS Assay for Inhibitors of PDE-IV (AID 607; active = well fitted activation curve with a large enough effect in the main read-out, with a control signal flat, not every such curve was filed as active; note: % of control where 0% means no effect)
Outline: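 Live HEK293 cells with a modified cyclic nucleotide-gated (CNG) channel report intracellular cAMP via membrane-potential dye fluorescence (ex 535/em 590 nm). Endogenous PDE-IV was targeted. Compounds were tested at up to 22.9 uM final; RO 20-1724 100 uM served as control.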

[8] = qHTS Assay for Lipid Storage Modulators (AID 1519; calls by dose curve); settings: Drosophila S3 cells, BODIPY lipid droplet/cell ratio, laser cytometry, cells loaded with oleic acid
Outline: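 Cells seeded at 5,000 per well were treated with compounds over a concentration series and loaded with oleic acid (400 uM, as added). Lipid droplet fluorescence (488 nm excitation, 500-530 nm channel) was read by laser-scanning cytometry and normalized to 20 uM Triacsin C.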

[9] = AP1 Signaling Pathway (AID 357; active = well fitted curve in either direction with a large enough effect, not every such curve was filed as active;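 note: ME-180 reporter cells stimulated with EGF at its EC50 level; % is set by controls: 0 for no effect and ±100 for the full control effect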)
Outline: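 AP-1-bla ME-180 cells, Opti-MEM + 0.5% dialyzed FBS, plated overnight 37 °C. Cpd titration + EC50 EGF, 5 h 37 °C. CCF4 2.5 h RT; ex 405, em 460/530 ratio → %activity, AC50.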

[10] = target: Ubiquitin carboxyl-terminal hydrolase 1 (Homo sapiens) (UniProt O94782); assay: Inhibitors of USP1/UAF1: Pilot qHTS (AID 504865); note: nearly all actives have a fitted effect of over 35% in size; note: potency is the fitted concentration of half-maximal effect
Outline: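 Deubiquitinase activity followed as kinetic rhodamine fluorescence release from 150 nM Ub-Rho. 1 nM USP1/UAF1 with compound, after 15 min room-temperature preincubation, in HEPES pH 7.8 buffer containing TCEP, EDTA, BSA and Tween-20.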

[11] = target: Cytochrome P450 3A4 (Homo sapiens) (UniProt P08684); assay: qHTS Assay for Inhibitors and Substrates of Cytochrome P450 3A4 (AID 884); note: nearly all actives have a fitted effect of over 50% in size; note: potency is the fitted concentration of half-maximal effect
Outline: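 20 nM human CYP3A4 with 25 uM Luciferin-PPXE (at KM) in 200 mM KPO4, preincubated 10 min with compound; NADPH regeneration started a 60 min RT reaction. Luciferin detected by luminescence, normalized to 57 uM ketoconazole as full inhibition.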

[12] = Confirmation and Secondary Assay for Modulators of Hemoglobin Beta Chain Splicing at IVS2 654 locus (AID 910);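 note: HeLa cells stably carrying EGFP split by mutant beta-globin IVS2-654 intron; % of control where 0% means no effect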
Outline: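 HeLa cells stably expressing EGFP interrupted by β-globin IVS2-654 intron, seeded overnight in Opti-MEM/2% FCS, then treated 2 days at 37 °C. Restored splicing read as total peak GFP intensity per well by laser scanning cytometry (488 nm excitation, 500–520 nm emission); 500 nM antisense PNA as control.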

[13] = Confirmation and Secondary Assay for Modulators of Hemoglobin Beta Chain Splicing at IVS2 705 locus (AID 930);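 note: HeLa cells stably expressing the EGFP-705 splicing reporter; GFP fluorescence per well restored by corrected splicing of the IVS2-705 intron in EGFP; % of control where 0% means no effect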
Outline: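 HeLa cells stably carrying EGFP interrupted by mutant beta-globin intron 2 (IVS2-705) treated 2 days at 37C with compound; 500 nM antisense PNA as control. Correct splicing read as total peak GFP intensity per well by laser-scanning cytometry.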

[14] = target: ATP-dependent 6-phosphofructokinase (Trypanosoma brucei brucei) (UniProt O15648); assay: qHTS Assay to Find Inhibitors of T. brucei phosphofructokinase: hit validation (AID 492961); note: % is set by controls: 0 for no effect and ±100 for the full control effect
Outline: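 Luminescence from ADP-Glo reports ADP generated as T. brucei PFK (1.25 nM) phosphorylates 0.5 mM fructose-6-phosphate using 0.1 mM ATP. Reactions ran 45 min at room temperature, pH 8.0.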

[15] = target: Luciferin 4-monooxygenase (Photinus pyralis) (UniProt P08659); assay: Biochemical firefly luciferase enzyme assay for NPC (AID 624030);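 note: purified P. pyralis luciferase at 10 nM with luciferin and ATP substrate; 0% = DMSO and -100% = full luciferase inhibition by PTC124 control; nearly all actives have a fitted effect of over 70% in size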
Outline: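 Purified P. pyralis luciferase at 10 nM in 50 mM Tris Acetate (final), luminescence read within 5 minutes of enzyme addition to compounds. Activity normalised to PTC124 versus DMSO; concentration-response curves classed by r2, magnitude and activity.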

[16] = qHTS profiling for inhibitors of Plasmodium falciparum proliferation (AID 504749); note: potency is the fitted concentration of half-maximal effect;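 for activity, negative = inhibition: 0% = DMSO vehicle and full inhibition = artemisinin control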; for all read-outs here: nearly all actives have a fitted effect of over 60% in size; settings: P. falciparum in erythrocytes, SYBR Green DNA, 72 h; for activity, negative = inhibition: at 28.7 µM (top of the series)
Outline: (§1)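 P. falciparum-infected erythrocytes (0.3% parasitemia, 2.5% hematocrit) incubated with compound 72 h at 37 C, 5% CO2. Parasite DNA detected by SYBR Green after lysis, overnight at room temperature; normalised to 0.29 uM artemisinin and DMSO.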

[17] = system: AS120; assay: as above; settings: P. falciparum in erythrocytes, SYBR Green DNA, 72 h; series mostly up to 28.7 µM
Outline: as §1

[18] = system: ATS189; assay: as above; settings: P. falciparum in erythrocytes, SYBR Green DNA, 72 h; series mostly up to 28.7 µM
Outline: as §1

[19] = system: DFO2036; assay: as above; settings: P. falciparum in erythrocytes, SYBR Green DNA, 72 h; series mostly up to 28.7 µM
Outline: as §1

[20] = measured here: cell count channel max response
[21] = measured here: lipid channel max response

Sequence of Glucocorticoid receptor (Homo sapiens) (P04150 whole entry, looked up, the tested form may be a part): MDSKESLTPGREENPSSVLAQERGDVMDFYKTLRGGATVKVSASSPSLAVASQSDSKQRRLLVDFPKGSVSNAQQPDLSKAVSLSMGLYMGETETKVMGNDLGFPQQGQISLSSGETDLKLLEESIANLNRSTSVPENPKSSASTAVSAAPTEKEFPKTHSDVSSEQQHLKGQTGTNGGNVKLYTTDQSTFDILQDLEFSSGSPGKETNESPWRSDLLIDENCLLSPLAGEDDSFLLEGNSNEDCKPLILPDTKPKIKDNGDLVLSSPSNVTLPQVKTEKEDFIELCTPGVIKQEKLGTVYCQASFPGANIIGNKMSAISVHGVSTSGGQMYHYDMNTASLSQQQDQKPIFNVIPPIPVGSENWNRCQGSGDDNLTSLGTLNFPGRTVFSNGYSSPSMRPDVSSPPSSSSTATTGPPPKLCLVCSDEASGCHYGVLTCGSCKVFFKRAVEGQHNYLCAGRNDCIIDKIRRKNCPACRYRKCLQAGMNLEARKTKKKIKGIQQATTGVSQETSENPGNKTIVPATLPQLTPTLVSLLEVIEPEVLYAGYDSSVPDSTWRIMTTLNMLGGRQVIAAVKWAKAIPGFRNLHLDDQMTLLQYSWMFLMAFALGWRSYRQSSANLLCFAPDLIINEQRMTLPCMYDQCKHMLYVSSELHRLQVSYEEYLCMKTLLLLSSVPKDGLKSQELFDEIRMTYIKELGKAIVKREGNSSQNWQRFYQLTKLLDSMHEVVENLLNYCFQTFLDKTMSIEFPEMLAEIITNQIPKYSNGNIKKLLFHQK
Sequence of Cytochrome P450 3A4 (Homo sapiens) (P08684 whole entry, looked up): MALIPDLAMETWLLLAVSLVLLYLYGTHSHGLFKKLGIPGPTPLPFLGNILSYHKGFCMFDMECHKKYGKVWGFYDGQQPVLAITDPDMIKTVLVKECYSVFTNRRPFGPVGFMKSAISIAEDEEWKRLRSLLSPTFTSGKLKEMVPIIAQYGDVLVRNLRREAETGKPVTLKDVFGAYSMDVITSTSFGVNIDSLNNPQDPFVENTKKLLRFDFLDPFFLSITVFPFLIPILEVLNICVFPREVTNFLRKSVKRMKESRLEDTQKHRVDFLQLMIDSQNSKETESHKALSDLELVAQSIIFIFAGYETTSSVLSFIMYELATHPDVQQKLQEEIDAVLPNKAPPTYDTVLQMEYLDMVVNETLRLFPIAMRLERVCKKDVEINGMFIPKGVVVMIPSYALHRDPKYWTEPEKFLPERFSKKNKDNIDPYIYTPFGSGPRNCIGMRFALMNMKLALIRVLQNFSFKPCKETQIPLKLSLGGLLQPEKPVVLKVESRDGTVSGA
Sequence of Ubiquitin carboxyl-terminal hydrolase 1 (Homo sapiens) (O94782 whole entry, looked up): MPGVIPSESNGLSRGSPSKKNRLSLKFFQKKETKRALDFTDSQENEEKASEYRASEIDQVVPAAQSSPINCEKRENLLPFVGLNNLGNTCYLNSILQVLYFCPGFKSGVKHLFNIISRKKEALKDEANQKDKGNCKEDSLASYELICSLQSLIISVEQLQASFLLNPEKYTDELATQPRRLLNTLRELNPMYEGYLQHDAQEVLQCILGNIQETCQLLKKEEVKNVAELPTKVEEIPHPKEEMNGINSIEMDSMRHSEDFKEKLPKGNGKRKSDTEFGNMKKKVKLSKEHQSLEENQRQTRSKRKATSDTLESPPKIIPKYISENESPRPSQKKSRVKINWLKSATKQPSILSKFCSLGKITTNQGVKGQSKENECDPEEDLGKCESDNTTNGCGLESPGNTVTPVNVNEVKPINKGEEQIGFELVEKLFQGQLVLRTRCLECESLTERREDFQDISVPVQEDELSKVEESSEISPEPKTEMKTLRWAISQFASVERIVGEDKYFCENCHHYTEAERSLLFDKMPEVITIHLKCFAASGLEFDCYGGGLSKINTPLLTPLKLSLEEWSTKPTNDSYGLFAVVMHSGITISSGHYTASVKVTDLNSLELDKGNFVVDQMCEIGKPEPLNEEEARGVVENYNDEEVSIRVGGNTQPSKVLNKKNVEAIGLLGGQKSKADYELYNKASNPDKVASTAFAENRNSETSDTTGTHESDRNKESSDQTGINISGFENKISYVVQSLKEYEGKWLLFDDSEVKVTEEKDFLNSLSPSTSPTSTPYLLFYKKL
Sequence of 3',5'-cyclic-AMP phosphodiesterase 4B (Homo sapiens) (Q07343 whole entry, looked up): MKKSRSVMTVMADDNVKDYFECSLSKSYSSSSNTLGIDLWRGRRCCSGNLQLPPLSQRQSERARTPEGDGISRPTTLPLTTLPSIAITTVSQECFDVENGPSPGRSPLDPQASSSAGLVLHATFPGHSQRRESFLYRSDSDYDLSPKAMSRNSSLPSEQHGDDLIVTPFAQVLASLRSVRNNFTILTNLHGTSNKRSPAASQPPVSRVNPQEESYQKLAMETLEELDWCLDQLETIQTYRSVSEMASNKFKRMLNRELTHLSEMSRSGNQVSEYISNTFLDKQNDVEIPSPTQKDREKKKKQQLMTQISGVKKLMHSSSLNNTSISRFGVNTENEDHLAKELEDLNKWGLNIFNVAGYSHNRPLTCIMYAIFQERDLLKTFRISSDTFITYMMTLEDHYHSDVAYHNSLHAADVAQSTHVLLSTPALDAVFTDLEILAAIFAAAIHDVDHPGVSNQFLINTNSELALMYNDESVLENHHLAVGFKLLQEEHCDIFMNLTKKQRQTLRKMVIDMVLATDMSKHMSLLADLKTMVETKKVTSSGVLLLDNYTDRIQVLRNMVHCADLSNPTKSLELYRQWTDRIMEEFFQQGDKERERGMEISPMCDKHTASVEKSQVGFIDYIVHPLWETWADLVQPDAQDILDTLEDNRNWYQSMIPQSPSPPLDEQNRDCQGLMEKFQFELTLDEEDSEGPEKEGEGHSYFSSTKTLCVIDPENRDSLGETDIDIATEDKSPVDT
Sequence of ATP-dependent 6-phosphofructokinase (Trypanosoma brucei brucei) (O15648 whole entry, looked up): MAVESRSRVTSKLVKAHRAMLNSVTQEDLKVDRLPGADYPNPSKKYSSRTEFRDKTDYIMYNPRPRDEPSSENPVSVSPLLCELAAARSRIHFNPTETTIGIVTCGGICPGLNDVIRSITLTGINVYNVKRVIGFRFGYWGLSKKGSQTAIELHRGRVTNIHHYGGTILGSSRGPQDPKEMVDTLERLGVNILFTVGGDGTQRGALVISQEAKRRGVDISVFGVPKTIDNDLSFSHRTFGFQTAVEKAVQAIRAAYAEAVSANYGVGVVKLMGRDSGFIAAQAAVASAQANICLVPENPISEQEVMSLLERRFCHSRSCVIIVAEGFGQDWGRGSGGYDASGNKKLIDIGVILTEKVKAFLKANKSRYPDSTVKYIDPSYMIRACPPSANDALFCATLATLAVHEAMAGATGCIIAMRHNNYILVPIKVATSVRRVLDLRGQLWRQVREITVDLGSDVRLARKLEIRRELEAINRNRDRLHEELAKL
Sequence of Luciferin 4-monooxygenase (Photinus pyralis) (P08659 whole entry, looked up): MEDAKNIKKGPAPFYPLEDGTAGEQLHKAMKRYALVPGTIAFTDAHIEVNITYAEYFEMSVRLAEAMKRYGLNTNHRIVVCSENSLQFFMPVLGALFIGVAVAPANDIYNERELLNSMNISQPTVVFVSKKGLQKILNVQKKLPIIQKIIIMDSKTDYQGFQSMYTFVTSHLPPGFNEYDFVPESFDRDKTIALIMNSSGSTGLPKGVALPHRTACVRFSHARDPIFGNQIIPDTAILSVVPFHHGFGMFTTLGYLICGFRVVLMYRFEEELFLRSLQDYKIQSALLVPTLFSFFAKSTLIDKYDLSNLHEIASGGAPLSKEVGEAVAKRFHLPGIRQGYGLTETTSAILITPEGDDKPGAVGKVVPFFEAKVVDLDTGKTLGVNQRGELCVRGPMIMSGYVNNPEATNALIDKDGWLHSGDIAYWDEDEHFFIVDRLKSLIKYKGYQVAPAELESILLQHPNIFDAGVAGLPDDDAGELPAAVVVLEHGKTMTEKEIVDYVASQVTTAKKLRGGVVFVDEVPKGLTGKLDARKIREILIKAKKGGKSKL
Sequence of Cytochrome P450 1A2 (Homo sapiens) (P05177 whole entry, looked up): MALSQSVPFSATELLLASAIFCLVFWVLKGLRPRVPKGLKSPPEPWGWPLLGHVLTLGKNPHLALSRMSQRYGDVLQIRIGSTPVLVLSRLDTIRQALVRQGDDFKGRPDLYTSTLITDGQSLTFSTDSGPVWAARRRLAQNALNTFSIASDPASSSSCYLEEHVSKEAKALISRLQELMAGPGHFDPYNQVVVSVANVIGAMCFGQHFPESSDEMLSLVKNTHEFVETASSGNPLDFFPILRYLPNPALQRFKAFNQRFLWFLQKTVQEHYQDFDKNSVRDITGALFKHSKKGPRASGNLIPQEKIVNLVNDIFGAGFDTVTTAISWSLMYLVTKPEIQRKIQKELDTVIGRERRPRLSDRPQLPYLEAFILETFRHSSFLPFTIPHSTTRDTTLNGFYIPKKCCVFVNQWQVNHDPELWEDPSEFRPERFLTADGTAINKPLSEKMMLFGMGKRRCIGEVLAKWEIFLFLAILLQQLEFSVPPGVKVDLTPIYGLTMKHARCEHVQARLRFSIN

## C[N+]1(C)CCO[C@](O)(c2ccc(-c3ccc([C@]4(O)C[N+](C)(C)CCO4)cc3)cc2)C1
[1]
  Potency: inactive
[2]
  activity change, negative = inhibition: -13.9% (inactive)
[3]
  outcome: inactive
[4]
  Potency: > 20.6 µM (inactive)
[5]
  Potency: > 20.6 µM (inactive)
[6]
  outcome: inactive
[7]
  Potency: inactive
[8]; at 25.7 µM (top of the series)
  activity change, negative = inhibition: -0.651% (inactive)
[8]; [20]
  max response: 6.3%
[8]; [21]
  max response: 5.83%

## CCN(CC)C(=O)N[C@H]1C=C2c3cccc4[nH]cc(c34)C[C@@H]2N(C)C1
[9]
  outcome: inactive
[3]
  outcome: inactive
[4]
  Potency: > 20.6 µM (inactive)
[5]
  Potency: > 20.6 µM (inactive)
[6]
  outcome: inactive
[7]
  Potency: inactive
[8]; at 25.7 µM (top of the series)
  activity change, negative = inhibition: -1.39% (inactive)
[8]; [20]
  max response: -15.1%
[8]; [21]
  max response: -15.7%
[10]
  Potency: 35.5 µM (active)

## COc1nc(NC(C)C)nc(NC(C)C)n1
[11]
  Potency: inactive
[12]
  Potency: inactive
[13]
  Potency: inactive
[8]; at 57.5 µM (top of the series)
  activity change, negative = inhibition: 2.18% (inactive)
[8]; [20]
  max response: -5.5%
[8]; [21]
  max response: -2.96%
[10]
  Potency: inactive

## COc1cc2c(c(OC)c1OC)-c1ccc(OC)c(=O)cc1[C@H](NC(C)=O)CC2
[8]; at 25.7 µM (top of the series)
  activity change, negative = inhibition: -7.92% (inactive)
[8]; [20]
  max response: -13.6%
[8]; [21]
  max response: -22.5%
[10]
  Potency: inactive

## CC(C)N1C(=O)c2ccccc2NS1(=O)=O
[11]
  Potency: inactive
[12]
  Potency: inactive
[13]
  Potency: inactive
[8]; at 57.5 µM (top of the series)
  activity change, negative = inhibition: 2.96% (inactive)
[8]; [20]
  max response: 13.1%
[8]; [21]
  max response: 17.2%
[10]
  Potency: inactive

## CNc1ccc(C(=O)CC(O)CCC(C)C2OC(=O)CC(O)CC(=O)CC(O)CC(O)CC(O)CC(O)CC3(O)CC(O)C(C(=O)OC)C(CC(O[C@@H]4OC(C)C(O)C(N)C4O)/C=C/C=C/C=C/C=C/C=C/C=C/C=C/C2C)O3)cc1 (some centres undefined)
[11]
  Potency: inactive
[12]
  Potency: inactive
[13]
  Potency: inactive
[8]; at 57.5 µM (top of the series)
  activity change, negative = inhibition: 9.29% (inactive)
[8]; [20]
  max response: 14.1%
[8]; [21]
  max response: 27.6%
[14]
  Potency: inactive
[15]
  Potency: inactive
[16]; parasite line A
  activity, negative = inhibition: 6.26% (inactive)
[16]; parasite line B
  activity, negative = inhibition: 3.77% (inactive)
[17]
  Potency: inactive
[18]
  Potency: inactive
[19]
  Potency: inactive

## CNC(=O)Oc1cccc2c1OC(C)(C)O2
[11]
  Potency: inactive
[12]
  Potency: inactive
[13]
  Potency: inactive
[8]; at 57.5 µM (top of the series)
  activity change, negative = inhibition: 5.39% (inactive)
[8]; [20]
  max response: 18%
[8]; [21]
  max response: 22.8%
[10]
  Potency: inactive

## CC(C)Nc1nc(Cl)nc(NC(C)C)n1
[11]
  Potency: inactive
[12]
  Potency: inactive
[13]
  Potency: inactive
[8]; at 57.5 µM (top of the series)
  activity change, negative = inhibition: 3.35% (inactive)
[8]; [20]
  max response: 5.6%
[8]; [21]
  max response: 10.8%
[10]
  Potency: inactive

## C=CC1CN2CCC1CC2C(OC(=O)OCC)c1ccnc2ccc(OC)cc12 (centres undefined)
[11]
  Potency: 7.94 µM (active)
[12]
  Potency: inactive
[13]
  Potency: inactive
[8]; at 57.5 µM (top of the series)
  activity change, negative = inhibition: 5.87% (inactive)
[8]; [20]
  max response: 0.936%
[8]; [21]
  max response: 9.58%
[14]
  Potency: inactive
[10]
  Potency: inactive
[15]
  Potency: inactive
[16]; parasite line A
  Potency: 1.58 µM (active)
[16]; parasite line B
  Potency: 2.24 µM (active)
[17]
  Potency: 7.94 µM (active)
[18]
  Potency: 5.62 µM (active)
[19]
  Potency: 6.31 µM (active)
